In the library only some 2.1% were active in any assay of this set; here they are far more common.
aSyn rescue: inhibitors of alpha-synuclein toxicity in yeast; Potency, µM (top dose mostly 46.1 µM), for inactives: at the top dose growth rescue (activation), usual class: activators; 370,000 compounds, 0.14% hits; AID 652106; Yeast expressing alpha-synuclein, growth rescue, BacTiter-Glo, 24 h; also: % of control where 0% means no effect; nearly all actives have a fitted effect of over 65% in size
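Rescue of yeast growth: cells expressing toxic alpha-synuclein, induced in galactose at OD600 0.02, incubated with compound 24 h at 30 C. ATP luminescence quantified growth; inhibitors of toxicity appear as activators.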
TDP43 rescue: rescues yeast growth from TDP-43 toxicity | TDP-43 expressing yeast growth rescue, BacTiter-Glo, 24 h | 410,000 compounds, 1.8% hits | AID 652104 | Potency, µM (top dose mostly 46.1 µM), without a hit: top-dose growth rescue (activation), usual class: activators; also: % of control where 0% means no effect; nearly all actives have a fitted effect of over 50% in size
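Readout is BacTiter-Glo luminescence of cell growth, so inhibitors register as activators. TDP-43-expressing yeast at OD600=0.02 in galactose medium, after raffinose pregrowth to mid-log, were incubated with compound for 24 hr at 30 deg C.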
Abeta rescue: compounds reversing amyloid beta toxicity in yeast | yeast expressing A-beta42, growth rescue, OD600, 48 h; response scale: 0% DMSO, 100% iron-clioquinol control | Potency, µM (series often up to 46.1 µM), hits mostly activators | 410,000 compounds, 0.063% hits | AID 1347071; also: nearly all actives have a fitted effect of over 55% in size
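Yeast A-beta toxicity model in growth medium with pinned compounds, 48 h at 30 C; growth read as absorbance at 600 nm. Normalized to FeCl3/clioquinol equimolar mix (positive) and DMSO (negative).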
FUS yeast rescue: rescues growth of FUS-expressing yeast; S. cerevisiae FUS-expressing, growth rescue, OD600, 24 h; 390,000 compounds, 0.24% hits; AID 1347120; Potency, µM (titrated, usually from 76.6 µM), most hits filed as activators;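 also: plate controls were DMSO vehicle for no effect and reference control for full effect; nearly all actives have a fitted effect of over 55% in size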
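Compound concentration series was pinned onto galactose-induced FUS-expressing yeast seeded at OD 0.005. Plates sat 24hr at 30C; absorbance at 600 nm gave growth. DMSO served as background control.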
Active calls of the source: *; i = inactive; ? = inconclusive; nt = no result shown; [ ] = dose if it differs, or a comment. Calls follow the shape of the dose curve; as a rule, active = well fitted curve in the direction sought with a large enough effect; inconclusive = small, poorly fitted or top-dose-only effect, or another doubt; inactive = no such curve, though single readings can be large; an effect the other way counts as inactive or inconclusive. Potency is read from the fitted curve at half-maximal effect.

SMILES | aSyn rescue | TDP43 rescue | Abeta rescue | FUS yeast rescue
O=C(OC12CCCN(C1)/C(=C/c1cccc(Cl)c1)C2)c1ccc(F)cc1 (stereo unspecified) | nt | nt | nt | i
CC1(C(=O)Nc2cccc3c2CCCC3)CCN1C(=O)c1cccc(F)c1 (stereo unspecified) | 9.0% | 28.2µM* | i | i
CCSc1ccc([C@@H]2[C@@H]3C(=O)N(CC)C(=O)[C@@H]3[C@]3(C(=O)OC)CCCCN23)cc1 | 29.5% | 25.1µM* | i | i
Cc1ccc(OCc2nn3c(C4CCCCC4)nnc3s2)cc1 | nt | nt | nt | i
C=CCN1C(C(=O)OC)CN(Cc2cn(Cc3ccc(Cl)cc3)nn2)CCS1(=O)=O (stereo unspecified) | nt | nt | nt | i
C[N+]1(CC(=O)c2ccc(O)c(O)c2)CCOCC1 | 2.4% | nt | nt | nt
O=C(C1CCN(c2ncnc3c2nc2n3CCCCC2)CC1)N1CCN(c2cccc(Cl)c2)CC1 | 8.7% | 27.5% | i | ?
C#CCOCCOCCOCCNc1nc(N2CCN(C(=O)CCCCCCCCCCNC(=O)Cn3cc(C[C@@H](C)O)nn3)CC2)nc(N2CCN(C(=O)CCCCCCCCCCNC(=O)[C@H](CCCCN)n3cc(CCCC(=O)O)nn3)CC2)n1 | -15.6% | -20.6% | i | ?
COc1ccc(CN(CC#Cc2ccccc2)Cc2ccccc2)c(OC)c1 | nt | nt | nt | i
CC(C)COc1ccc(N)cc1OCC(C)C | -1.6% | 11.2µM* | i | ?
O=CNC1CCCc2c1[nH]c1ccc(Cl)cc21 (stereo unspecified) | 15.5% | 14.1µM* | i | nt
O=C(N/N=C1/C(=O)c2cccc3cccc1c23)c1ccc(Cl)cc1 | ? | 17.8µM* | ? | i
O=C(Nc1ccccc1-c1ccccc1)c1ccc(Br)o1 | -12.2% | 22.4µM* | i | i
O=C(Nc1ccc(Cl)c(C(F)(F)F)c1)c1ccncc1 | -1.4% | 10µM* | i | i
Cc1cccc(N2CCN(C(=O)c3cccc(N4CCCC4=O)c3)CC2)c1C | 4.8% | 12.6µM* | i | i
O=C(Nc1nc(-c2ccc3c(c2)OCO3)cs1)C1COc2ccccc2O1 (stereo unspecified) | -0.5% | 11.2µM* | i | i
Cc1noc(C)c1COc1ccc(C(=O)N2CCN(c3cccc(Cl)c3)CC2)cc1 | 10.3% | 22.4µM* | i | i
CCn1nnc2cc(C(=O)Nc3cccc(C)c3C)ccc21 | nt | 8.0% | i | i
CCc1ccc(CNC(=O)c2cc3c(C)nc4ccccc4c3o2)cc1 | 26.3% | 20µM* | i | ?
CCCN1CNc2c(c(=O)[nH]c(=S)n2CCc2ccc(C)cc2)C1 | 5.2% | nt | nt | nt
Cc1cccc2sc(NC(=O)Cn3cccc3)nc12 | 17.6% | 7.1% | 11.2µM* | i
C=C1C=C(C)n2ncc(C(=O)Nc3ccc(NC(C)=O)c(Cl)c3)c2N1 | -4.3% | nt | nt | nt
O=C(N/N=C/c1c[nH]c2ccc(Br)cc12)c1ccn(Cc2ccc(Cl)cc2Cl)n1 | 1.5% | 20.1% | i | 28.2µM*
Oc1c(Cl)cc(Cl)cc1/C=N/Nc1ncc(Br)cn1 | 1µM* | -1.3% | i | i
C=CCN1C(=O)[C@@H](CC(=O)N2CCOCC2)[C@]2(C(=O)OCC)CCCCC/C=C/12 | nt | nt | nt | i
SMILES | aSyn rescue | TDP43 rescue | Abeta rescue | FUS yeast rescue
O=C(CSc1ccc(Cl)cc1)N1CCC(c2nc3ccccc3s2)CC1 | ? | 25.1µM* | i | i
CCCCN(C)C(=O)c1ccc2c(c1)NC(=O)C(C)(C)O2 | nt | nt | nt | i
Cn1nc(-c2ccc(OCC(=O)Nc3ccccc3)cc2)c2ccccc2c1=O | nt | 15.8µM* | i | i
O=C(O)c1ccc(NC(=O)c2cc3c([nH]c2=O)CCCC3=O)cc1 | 11.4% | nt | nt | nt
O=C(Nc1ccc(-n2nncc2-c2ccccc2)cc1)c1ccccc1 | -1.6% | nt | nt | nt
Cc1cc(C)cc(NC(=S)/N=C(\N)Nc2nc(C)c3ccccc3n2)c1 | 0.2% | 15.8µM* | i | nt
CCOC(=O)Cn1cc(CN2CCS(=O)(=O)N(Cc3ccc(OC)cc3)C(C(=O)OC)C2)nn1 (stereo unspecified) | nt | nt | nt | i
Cc1cc(C)n(-c2nc3ccccc3c(=O)n2OCc2ccc(Cl)cc2)n1 | -3.5% | 11.2µM* | i | i
Cc1cccc(C(=O)NCCc2sc(-c3ccccc3)nc2C)c1 | ? | ? | i | i
CC(C)(C)S(=O)N1Cc2cc(C(=O)NCc3ccc(Oc4ccccc4)cc3)nc(-c3cccc(-c4cc5ccccc5o4)c3)c2[C@@H]1CCO (stereo partly specified) | -32.2% | 22.4µM* | i | 31.6µM*
COc1ccc(NC(=O)C2=C(C)C(=O)OC23CCC(C)CC3)c(OC)c1 (stereo unspecified) | 2.6% | 20µM* | i | i
COc1cccc(NC(=O)Cn2c(=O)n(-c3ccc(C)cc3)c(=O)c3ccccc32)c1 | nt | 26.0% | i | i
Cc1onc(-c2ccccc2)c1C(=O)OCC(=O)Nc1ccc(OC(F)(F)F)cc1 | -0.4% | 15.8µM* | i | i
CC(=O)N1N=C(c2ccc(Cl)cc2)CC1c1ccc([N+](=O)[O-])cc1 (stereo unspecified) | -0.9% | -5.4% | i | i
O=[N+]([O-])c1ccc(O/N=[N+](\[O-])N2CCN(c3ccccc3)CC2)c([N+](=O)[O-])c1 | -43.3% | nt | nt | nt
S=C1NCN(Cc2cccnc2)CN1Cc1ccccc1 | 1.8% | 8.5% | i | i
CCCn1c(=S)[nH]c2cc(Cl)ccc21 | -5.9% | ? | ? | i
CN(C)c1ccc(C=Nc2ccc(/C=C3\C=Cc4ccccc43)cc2)cc1 | -33.4% | nt | nt | nt
CCc1ccccc1NS(=O)(=O)c1ccc(-c2coc(C)n2)cc1 | 0.3% | 12.6µM* | i | i
CCN(CC)C(=O)CC[C@H]1CC[C@]2(CCCN(c3ccccc3)C2)O1 | nt | nt | nt | i
